# Assay results: PubChem BioAssay (NCI)
# “And” between values parts separate entries of the source, which are not always exact repeats. Equal values may be shown once. Compounds without any hit were thinned out: in the full panel of roughly 83,000, 20% have a hit.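 Cells were grown in 96-well plates and exposed to the test compound at a single concentration for 48 hours; results are reported as percent growth, with values below 10 considered active.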 The source made the active and inactive calls.
# Test system: MDA-MB-468 breast
# Assay: NCI-60 one-dose screen, 48 h (100 = growth as untreated, 0 = no growth, -100 = all killed)
# Details: 10 µM unless noted
row,SMILES,growth
1,COc1ccc(C(=S)N2CCN(c3ccc(Cl)cc3)CC2)cc1,102% (inactive)
2,CC(C)N1CCN(Cc2ccc3c(NNC(=O)c4ccccc4)nc4cc(F)ccc4n23)CC1,-14.3% (active)
3,COc1ccc2nc(NC(=O)Nc3c(F)cccc3F)sc2c1,96.1% (inactive)
4,O=C(NCCNc1cc(-c2cn(-c3ccccc3)nc2-c2cccc(O)c2)ccn1)Nc1cc(C(F)(F)F)cc(C(F)(F)F)c1,93.6% (inactive)
5,Nc1ccn(C2CC(N)C(CO)O2)c(=O)n1 (stereo not given),101% (inactive)
6,COc1ccc(C(=O)/C=C/c2c(C(F)(F)F)nc3ccccn23)cc1OC,-59.9% (active)
7,NC(C(=O)O)c1ccc([N+](=O)[O-])cc1 (stereo not given),111% (inactive)
8,CC(C)CSc1nc(NN)c(C#N)c(-c2ccc(F)cc2)n1,85.2% (inactive)
9,CCOC(=O)C1=C(N)Oc2c(sc3c(C)cccc23)C1c1ccc(OC)cc1 (stereo not given),0.934% (active)
10,COc1ccc2oc3c(C)c4c(c(C)c3c2c1)C(=O)N(Cc1ccccc1)C4=O,100% (inactive)
11,C=C(C)[C@@H]1CC[C@]2(CO)CC[C@]3(C)[C@H](CC[C@@H]4[C@@]5(C)C=C(C#N)C(=O)C(C)(C)[C@@H]5CC[C@]43C)[C@@H]12,8.08% (active)
12,CCOC(=O)C(CC)n1c(=O)c2cc(OC)c(OC)cc2c2cnc3[nH]ccc3c21 (stereo not given),84.2% (inactive)
13,O=S(Nc1ccccc1)c1ccc(Cl)cc1 (stereo not given),91.5% (inactive)
14,COc1ccc(C(=O)/C(=N/Nc2ccccc2)c2ccc(OC)cc2)cc1,106% (inactive)
15,CCC(C)CC(C)C(=O)c1c(O)ccn(O)c1=O (stereo not given),13.8% (inactive)
16,NC(N)=Nc1ccc(Oc2cccc(Nc3cccc(C(F)(F)F)c3)c2)cn1,-37.1% (active)
17,Cc1ccc(C)c(NC2=C(Cl)C(=O)c3nc(C)ccc3C2=O)c1,-73.5% (active)
18,NS(=O)(=O)c1ccc(Nc2nc(SCc3ccccc3)nc3ccccc23)cc1,65.4% (inactive)
19,CC(=O)N(C)c1ccc(Nc2ccc(Nc3ccc(N(C)C(C)=O)cc3)c3c2C(=O)c2ccccc2C3=O)cc1,30.9% (inactive)
20,CC(c1ccccn1)C(C)(O)C(C)c1ccccn1 (stereo not given),106% (inactive)

row,SMILES,growth
1,CCC(CC)n1c(=O)c(SC2=NC3C(NN2)N(CC)C(=O)N3CC)c(C(=O)O)c2ccccc21 (stereo not given),23% (inactive)
2,COc1ccc2c(c1)c(-c1nnc(N)nc1-c1cn(C)c3ccccc13)cn2C,78.8% (inactive)
3,Cc1nc(/N=C(\N)NC(=O)Nc2cccc([N+](=O)[O-])c2)sc1C,11.6% (inactive)
4,COc1cnc2c(c1)C(=O)c1c-2n(CCCN2CCOCC2)c(=O)c2cc(Cl)ccc12,-1.98% (active)
5,Oc1cccc(-c2nc(-c3n[nH]c(=S)n3-c3ccccc3)cc3c2[nH]c2ccccc23)c1,9.85% (active)
6,Oc1c(Cl)cc(Cl)c2ccc(CN3CCNCC3)nc12,34.4% (inactive)
7,COc1ccc(OC)c(Nc2nc3nonc3nc2Nc2cccc(Br)c2)c1,0.0908% (active)
8,O=C(/C=C/C=C/c1ccc2c(c1)OCO2)N1CCCCC1,106% (inactive) and 105% (inactive)
9,O=C(O)c1ccc2c(c1Sc1ccccc1)C(=O)c1ccccc1C2=O,97.9% (inactive)
10,Oc1ccc(Cl)cc1-c1cc(-c2ccc(Cl)cc2)n[nH]1,8.55% (active)
11,CCCCOc1nc2ccccc2cc1C1CNC(=O)c2ccccc2N1 (stereo not given),-1.81% (active)
12,CCCCN(C)N=Nc1ccc(C(N)=O)cc1,102% (inactive)
13,O=C(O)CCCCCCCCCCN1C(=O)/C(=C2/C(=O)N(CC(=O)O)c3ccc(Br)cc32)SC1=S,102% (inactive)
14,COC(=O)[C@H](Cc1cn(C)cn1)NC(=O)[C@H](Cc1ccccc1)NC(=O)Nc1cc(C(F)(F)F)cc(C(F)(F)F)c1,-69.6% [100 µM] (active)
15,OCCN1CCN(CCCN2c3ccccc3Sc3ccc(Cl)cc32)CC1,25.3% (inactive)
16,COC(=O)C1=C(C(=O)ON)[C@@H]2C=C[C@@]1([C@@H](Cc1ccccc1)Nc1ccccc1)O2,-38.8% (active)
17,CN1CCN(c2nc(-c3cccc4ccccc34)nc3sc4c(c23)CCCCCC4)CC1,77.3% (inactive)
18,COc1cc2c(c(OC)c1)C1c3ccccc3NC(=O)N1CC2 (stereo not given),-0.759% (active)
19,O=C(O)CSc1ccc(NCc2oc(CO)cc(=O)c2O)cc1,108% (inactive)
20,CC(=O)N/C(=C1/OC(C(O)C(O)C(O)CO)CN1C)[P+](c1ccccc1)(c1ccccc1)c1ccccc1 (stereo not given),106% (inactive)
